Compounds without any hit were thinned out: in the full panel of roughly 83,000, 20% have a hit.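 The endpoint reported here, percent growth, reads 100 for growth as untreated, 0 for no net growth and -100 for all cells dead.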 Activity calls are given as the source filed them. The calls were made as follows: active = growth percent below 10; inactive = the rest.

This assay deals with RPMI-8226 leukemia. Description: NCI-60 one-dose screen, 48 h (100 = growth as untreated, 0 = no growth, -100 = all killed). To be noted: 10 µM unless noted.
Consider `CCCc1n(Cc2ccc3ccccc3c2)cc[n+]1Cc1ccc2ccccc2c1`, for which the growth is -22.2% (active). Take `CC(=O)OCC(=O)[C@@]1(O)CC[C@H]2[C@@H]3CCC4=CC(=O)CC[C@]4(C)[C@@]3(F)[C@@H](O)C[C@@]21C`: the growth is 62.5% (inactive). Take `COC(=O)[C@H](Cc1cnc[nH]1)NC(=O)[C@@H](NC(=O)Nc1cc(C(F)(F)F)cc(C(F)(F)F)c1)C(C)C`: the growth was -53% [100 µM] (active). Then `COc1ccccc1-n1c(-c2ccc(O)cc2C)cn2c3c(=O)[nH]c(=O)n(C)c3nc12`, with 93% (inactive); and `Nc1nc(Nc2ccccc2SSc2ccccc2Nc2nc(N)nc(-c3cccc(Cl)c3)n2)nc(-c2cccc(Cl)c2)n1`, with 89.6% (inactive); and `COc1ccc2c(c1)C(=Nc1cc(OC)c(OC)c(OC)c1)C(=O)N2`, with 65.9% (inactive). With `CC1C(=O)NC2=Nc3ccccc3C(=O)NN21` (stereo not given), the growth was 90.3% (inactive).

In the case of `CC1c2ccccc2-c2ccccc2N1C` (stereo not given), the growth is 90.5% (inactive).

With `CCC(C)C1NC(=O)C(CCNCS(=O)(=O)O)NC(=O)C(NC(=O)C(CCNCS(=O)(=O)O)NC(=O)C(NC(=O)C(CCNCS(=O)(=O)O)NC(=O)CCCCC(C)C)C(C)O)CCNC(=O)C(C(C)O)NC(=O)C(CCNCS(=O)(=O)O)NC(=O)C(CCNCS(=O)(=O)O)NC(=O)C(C(C)CC)NC1=O` (stereo not given), the growth is 22.6% (inactive). Turning to `O=C(N/N=C/c1ccc(Cl)cc1Cl)c1ccccc1Nc1cccc(C(F)(F)F)c1`, the growth was 58.4% (inactive). In the case of `COc1cnc2c(c1)C(=O)c1c-2n(CCCN2CCNCC2)c(=O)c2cc(F)ccc12`, the growth was -30.9% (active). For the molecule `O=C(/C=C/c1cccc(Nc2ccnc3cc(Cl)ccc23)c1)c1ccc(Cl)cc1`, the growth was -9.58% (active). Regarding `Nc1c(C(=O)Nc2cccc(Cl)c2)sc2nc3c(cc12)C(O)CCC3` (stereo not given), the growth was 6.38% (active). With `Nc1nc(Nc2ccccc2SSc2ccccc2Nc2nc(N)nc(C(Cl)(Cl)Cl)n2)nc(C(Cl)(Cl)Cl)n1`, the growth was 36.1% (inactive).

As for `Cc1ccc(/C=C(/C#N)n2nnc3ncccc32)cc1`, the growth was 7.18% (active).

For `O=C1C=CC(=O)N1c1ccccn1`, the growth was 113% (inactive).

Turning to `c1ccc(COc2ccc(Nc3ncnc4c3cnn4-c3ccccc3)cc2)cc1`, the growth is 96.5% (inactive). For `CN1C(=O)C(C2=NN(C=O)C(c3ccc(F)cc3)C2)C(=O)N(C)C1=O` (stereo not given), the growth was 95.8% (inactive). For `COc1ccc(C(=O)/C=C/c2cccc(Nc3ccnc4cc(Cl)ccc34)c2)cc1` the value was 35.3% (inactive); for `Cc1n(Cc2ccc3ccccc3c2)cc[n+]1Cc1ccc2ccccc2c1`, 2.6% (active); for `O=C(/C=C/c1ccc(C(F)(F)F)cc1)c1ccc(Nc2nc(NCCO)nc(NCCO)n2)cc1`, 1.43% (active). Then `O[N+]1=CC=CCC1=S.On1ccccc1=S.[Zn]`, with -32.6% (active); and `Cn1c(=O)c2[nH]c(=S)n(Cc3ccccc3)c2n(C)c1=O`, with 119% (inactive).

On to `COc1cc(/C=C/C(=O)c2c(C)n([O-])c3ccc(Cl)cc3[n+]2=O)cc(OC)c1OC`, for which the growth was 72.6% (inactive). Turning to `COc1ccc(Oc2ccccc2NC(=O)CNC(=O)c2cccc3ccccc23)cc1`, the growth was 27.4% [5 µM] (inactive).

Consider `CN[C@@H]1C(OC2[C@H](O[C@H]3[C@H](O)[C@@H](O)[C@H](N=C(N)N)[C@@H](O)[C@@H]3N=C(N)N)OC(C)[C@]2(O)CO)OC(CO)C(O)C1O` (stereo not given in full), for which the growth is 103% (inactive). With `CNc1nc(NC2CCCC2)nc(Sc2ccc(OC)cc2)n1`, the growth was -11.2% [100 µM] (active). For the molecule `COc1ccc(OC)c(CCn2cncc2-c2c[nH]c3cc(Br)ccc23)c1`, the growth is 16.7% (inactive). For `COc1cnc2c(c1)C(=O)c1c-2n(CCCN2CCCC2)c(=O)c2cc(F)ccc12` the value was -22.8% (active); for `COc1cc(C2=NN(C=O)C(c3cccc(Nc4ccnc5cc(Cl)ccc45)c3)C2)cc(OC)c1OC` (stereo not given), 53.7% (inactive); for `N#Cc1c(-c2ccccc2)cc(-c2ccccc2)n(CCCCC(=O)O)c1=O`, 96.2% (inactive). On to `CCOC(=O)/C=C1/SC(=Nc2ccc(C#N)cc2)N(Cc2ccco2)C1=O`, for which the growth is -33.8% (active). Take `O=C(NCCNC(=O)Oc1cccc2ccccc12)Oc1cccc2ccccc12`: the growth is 92.5% (inactive). On to `Oc1ccc(/C=N/Nc2nc3ccccc3s2)c(O)c1`, for which the growth is 37.4% (inactive). For `C=C1CC[C@@H]2[C@](C)(COC(C)=O)[C@H](OC(C)=O)CC[C@@]2(C)[C@@H]1CC(NCc1ccccc1)C1=CCOC1=O` (stereo not given in full) the value was 3.18% (active); for `Nc1nc(SCc2cccnc2)c2ncn(C3OC(CO)C(O)C3O)c2n1` (stereo not given), 115% (inactive). As for `COc1ccc(C2=NN(C=O)C(c3cccc(Nc4ccnc5cc(Cl)ccc45)c3)C2)cc1` (stereo not given), the growth was 23.2% (inactive). Turning to `O=CN1N=C(c2ccc(Nc3ccnc4cc(Cl)ccc34)cc2)CC1c1ccc(Cl)cc1` (stereo not given), the growth is 4.55% (active).

As for `Cc1sc2nc(N3CCCCC3)[nH]c(=O)c2c1C`, the growth is 106% (inactive). For `Cc1ccc(N/N=C(/C(=O)c2ccc(Cl)cc2)c2nc(C)cc(=O)[nH]2)cc1`, the growth is 85.1% (inactive).

For the origin of these results see PubChem BioAssay (NCI).
